# Bioassay records: PubChem BioAssay, Broad Institute
# Pf Dd2 inh – inhibitors of Plasmodium falciparum Dd2 growth | P. falciparum Dd2 growth, SYBR Green, 72 h; stronger effect = lower value | activity change, % at 10 µM | 2.3% of 94,000 active | AID 1159554; in the data active = activity change below about -80%; inconclusive = no clear call, values can overlap the other calls
# C diff growth – inhibitors of Clostridium difficile growth; growth activity, negative = inhibition, % at 16 µg/mL (by protocol); Clostridium difficile clinical isolate growth, OD600, 24 h; stronger effect = lower value; 0.25% of 86,000 active;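 active = mean growth activity at or below -80% and every replicate also at or below -80%; inconclusive = mean at or below -80% but some replicate above -80%; inactive = mean growth activity above -80%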;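 note: 0% = DMSO wells and -100% = levofloxacin 16 µg/mL wells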
# T cruzi growth-1 – blocks T. cruzi growth in NIH3T3 culture; T. cruzi beta-gal in NIH3T3, GalScreen luminescence, 90 h; inhibition, % at 8.34 µM; 5.9% of 77,000 active; AID 624255;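 active = mean inhibition above about 93%, with at least 55% of replicates each passing it, limit read from the data, passing the limit was not always enough; inconclusive = only one of those two conditions holds; inactive = neither condition holds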
# T cruzi growth-2 – Trypanosoma cruzi proliferation inhibition; shares compounds with T cruzi growth-1; T. cruzi beta-gal in NIH3T3, GalScreen luminescence, 90 h; inhibition, % at 8.35 µM; AID 651739; 72% of 5,600 active;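 active = mean replicate inhibition above about 95% and at least 55% of replicates individually reaching it, limit read from the data; inconclusive = only one of the two criteria is met; inactive = neither criterion is met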
# T cruzi growth-3 – blocks T. cruzi growth in NIH3T3 host cells; 21% of 5,600 active; inhibition, % at 2.09 µM; AID 651740; shares compounds with T cruzi growth-1; T. cruzi beta-gal in NIH3T3, GalScreen luminescence, 90 h;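 active = mean inhibition above about 95%, with at least 55% of replicates also reaching it, limit read from the data; inconclusive = meets just one of the two conditions; inactive = meets neither condition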;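 note: plate controls were neutral control median for no effect and positive control median for full effect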
# 3T3 cytotox – NIH/3T3 (mouse) viability loss. shares compounds with T cruzi growth-1. NIH/3T3 viability, CellTiter-Glo ATP luminescence, 90 h. cytotoxicity (signal decrease), % at 8.35 µM. 14% of 5,600 active;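 active = mean signal decrease across replicates above about 35% based on untreated-well scatter, with enough replicates individually passing, limit read from the data; inconclusive = no rule stated though some were filed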;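 note: 0% = median of neutral control wells and 100% = median of positive control wells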
# 3T3 cytotox 2 – kills mouse NIH/3T3 fibroblasts; shares compounds with T cruzi growth-1; NIH/3T3 viability, CellTiter-Glo ATP luminescence, 90 h; inhibition, % at 24.9 µM; 56% of 5,600 active;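 active = mean loss of cell viability signal at or above a set limit, and enough replicates individually reaching it; inconclusive = meets only the mean limit or only the replicate share; inactive = meets neither condition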;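 note: 0% = median of neutral control wells and 100% = median of positive control wells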
# Numbers without * were called inactive; u = inconclusive; x = not tested or not shown. The list is not random: actives were taken first. Their share in the collection is about 6.7%.
SMILES,Pf Dd2 inh,C diff growth,T cruzi growth-1,T cruzi growth-2,T cruzi growth-3,3T3 cytotox,3T3 cytotox 2
COCC(=O)N1CC[C@@H]2[C@@H](CO)N(C)c3ccc(-c4cccc(OC)c4)cc3[C@@H]21,1,3,97*,108*,76,9,2
Cc1ccc(-c2ccc3c(c2)O[C@@H](CN(C)C(=O)Nc2ccccc2)[C@H](C)CN([C@H](C)CO)S3(=O)=O)cc1,-36,-2,x,x,x,x,x
C[C@@H]1CN([C@@H](C)CO)C(=O)c2cc(-c3ccccc3F)cnc2O[C@@H]1CN(C)C,5,0,-65,x,x,x,x
CN1c2ccc(-c3ccccc3)cc2[C@@H]2[C@@H](CCN2C(=O)Cc2cccnc2)[C@@H]1CO,0,0,106*,109*,71,2,1
C[C@@H]1CN([C@@H](C)CO)S(=O)(=O)c2ccc(/C=C/c3ccccc3)cc2O[C@H]1CN(C)C(=O)c1ccc2c(c1)OCO2,-87*,5,118*,105*,85,42*,59*
C[C@@H]1CN([C@@H](C)CO)S(=O)(=O)c2ccc(-c3ccc(F)cc3)cc2O[C@H]1CN(C)CC1CC1,-25,4,x,x,x,x,x
C[C@@H]1CN([C@@H](C)CO)C(=O)c2cc(NC(=O)Nc3ccccc3)ccc2O[C@@H](C)CCCCO[C@@H]1CN(C)C(=O)Nc1ccc2c(c1)OCO2,-49,3,11,x,x,x,x
CN(C)c1ccc2c(c1)[C@H]1C[C@@H](CC(=O)NCc3ccccc3)O[C@@H](CO)[C@H]1O2,-8,x,43,x,x,x,x
COc1ccc(-c2ccc([C@H]3[C@@H](CO)N4CCCCN(CC5CCOCC5)C[C@@H]34)cc2)cc1,0,-2,99*,u,27,u,78*
C[C@H]1CN([C@@H](C)CO)C(=O)c2cc(NC(=O)Nc3ccc(C(F)(F)F)cc3)ccc2O[C@H]1CN(C)C(=O)Nc1cccc2ccccc12,-31,-1,51,x,x,x,x
C[C@@H]1CCCCO[C@H](CN(C)C(=O)CCC(F)(F)F)[C@H](C)CN([C@@H](C)CO)C(=O)c2cc(NC(=O)CCCN(C)C)ccc2O1,44,4,-33,x,x,x,x
COc1cccc(C#Cc2ccc([C@@H]3[C@@H](C#N)N(C(=O)C4CC4)[C@H]3CO)cc2)c1,-40,-5,91,x,x,x,x
C[C@H]1CN([C@@H](C)CO)C(=O)c2cc(NS(=O)(=O)c3ccccc3)ccc2O[C@H]1CN(C)Cc1ccc(C(F)(F)F)cc1,-65,8,u,106*,62,16,8
Cc1ccc(S(=O)(=O)N(C)C[C@@H]2OCCCC[C@H](C)Oc3ccc(NS(=O)(=O)c4cccs4)cc3C(=O)N([C@H](C)CO)C[C@H]2C)cc1,-55,x,118*,105*,39,8,-2
O=C(C[C@H]1C[C@@H]2c3cc(NC(=O)c4ccc5c(c4)OCO5)ccc3O[C@@H]2[C@H](CO)O1)NCc1ccc(Cl)cc1,16,-25,47,x,x,x,x
O=S(=O)(c1ccccc1)N1CC[C@@H]2[C@H](CO)Nc3ccc(C#Cc4ccccc4F)cc3[C@@H]21,-28,-3,69,x,x,x,x
C[C@H](CO)N1C[C@H](C)[C@@H](CN(C)Cc2ccncc2)OCCCC[C@H](C)Oc2ccc(NS(=O)(=O)c3cccs3)cc2C1=O,2,0,21,x,x,x,x
C[C@@H]1CN([C@H](C)CO)S(=O)(=O)c2ccc(C#CCN(C)C)cc2O[C@H]1CN(C)C(=O)C1CC1,-12,-3,89*,u,80,-11,-2
CCCC#Cc1ccc([C@@H]2[C@H](CO)N3CCCCN(C(=O)NC4CCCC4)C[C@@H]23)cc1,-43,16,u,109*,89,14,103*
C[C@@H]1CN([C@H](C)CO)C(=O)c2cc(NS(=O)(=O)c3ccccc3)ccc2O[C@@H]1CN(C)Cc1ccc(Oc2ccccc2)cc1,18,43,47,x,x,x,x
N#C[C@@H]1[C@@H](c2ccc(/C=C/c3ccccc3)cc2)[C@@H](CO)N1C(=O)C1CCCCC1,-24,10,102*,u,58,5,26
C[C@@H]1CCCCO[C@@H](CN(C)Cc2ccc(Cl)c(Cl)c2)[C@H](C)CN([C@H](C)CO)C(=O)c2cc(NC(=O)Nc3cccc4ccccc34)ccc2O1,-74,11,95,x,x,x,x
C[C@@H]1CCCCO[C@H](CN(C)C(=O)Nc2cccc3ccccc23)[C@@H](C)CN([C@@H](C)CO)C(=O)c2cc(NC(=O)Cc3ccccc3)ccc2O1,-69,5,83,x,x,x,x
C[C@H]1CCCCO[C@@H](CN(C)S(=O)(=O)c2ccc(Cl)cc2)[C@@H](C)CN([C@@H](C)CO)C(=O)c2cc(NS(=O)(=O)c3ccc(Cl)cc3)ccc2O1,-55,0,95,x,x,x,x
C[C@@H]1CN([C@H](C)CO)C(=O)c2cc(-c3ccc(C#N)cc3)cnc2O[C@@H]1CN(C)C(=O)Nc1ccc(F)cc1,5,8,-32,x,x,x,x
SMILES,Pf Dd2 inh,C diff growth,T cruzi growth-1,T cruzi growth-2,T cruzi growth-3,3T3 cytotox,3T3 cytotox 2
O=C(Nc1ccc(F)cc1)N1CCCCN2[C@@H](CO)[C@@H](c3ccc(C#Cc4ccccc4)cc3)[C@@H]2C1,-78,33,121*,108*,115*,118*,105*
CC(C)CC#Cc1cnc2c(c1)C(=O)N([C@H](C)CO)C[C@@H](C)[C@@H](CN(C)Cc1ccc(F)cc1)O2,-34,7,86,x,x,x,x
CCCC#Cc1ccc([C@@H]2[C@H]3CN(C(=O)c4ccncc4)CC(=O)N3[C@H]2CO)cc1,19,-1,x,x,x,x,x
COc1cccc(C#Cc2ccc([C@H]3[C@@H](C#N)N[C@@H]3CO)cc2)c1,-29,-15,98*,100*,101*,19,54*
COc1ccc(S(=O)(=O)N(C)C[C@@H]2Oc3ccc(NC(=O)Cc4cn(C)c5ccccc45)cc3CC(=O)N([C@H](C)CO)C[C@@H]2C)cc1,-38,-5,74,x,x,x,x
C[C@H](CO)N1C[C@H](C)[C@H](CN(C)C(=O)Nc2ccccc2)Oc2ccc(NC(=O)Nc3ccc4c(c3)OCO4)cc2CC1=O,42,-5,1,x,x,x,x
Cc1ccc(-c2ccc3c(c2)O[C@H](CN(C)Cc2cccnc2)[C@@H](C)CN([C@@H](C)CO)S3(=O)=O)cc1,-83*,-3,119*,106*,97*,50*,105*
CCCC#Cc1ccc2c(c1)O[C@@H](CN(C)CC1CC1)[C@@H](C)CN([C@@H](C)CO)S2(=O)=O,-62,x,31,x,x,x,x
O=C(O)C[C@H]1C[C@@H]2c3cc(NC(=O)Nc4ccc(F)cc4)ccc3O[C@@H]2[C@@H](CO)O1,11,1,-32,x,x,x,x
COc1ccc(S(=O)(=O)Nc2ccc3c(c2)C(=O)N([C@H](C)CO)C[C@@H](C)[C@H](CN(C)Cc2ccc(C(=O)Nc4ccccc4N)cc2)O3)cc1,-4,-2,40,x,x,x,x
